SMILES strings stand for the structures. Records with an inconclusive call do not appear. Active and inactive are the calls of the source. Calls follow the shape of the dose curve; as a rule, active = well fitted activation curve with a large enough effect; inconclusive = small, poorly fitted or top-dose-only effect; inactive = no such curve, though single readings can be large or run the other way.

A short description of the test: qHTS Multiplex Assay to Identify Dual Action Probes in a Cell Model of Huntington: Cytoprotection confirmation (ATP). The following applies: PC12 HttQ103 induced, ATP luminescence 40 h; series mostly up to 46.1 µM; cytoprotection, positive = protection: at the top concentration. An excerpt:
NIH Chemical Genomics Center [NCGC]
NIH Molecular Libraries Probe Production centers Network [MLPCN]
Assay Submitter (PI): Wei Zheng
Huntington's disease is a neurodegenerative disorder caused by a trinucleotide repeat expansion in Exon 1 of the Huntingtin gene. The CAG trinucleotide encodes glutamine and polyglutamine expansions cause cell death in selective areas of the brain. Huntington polyglutamine repeats have the tendency to form aggregates which are observable in later stages of the disease. The exact nature of the aggregates, whether toxic, protective, or insignificant, is unclear.
A stable PC12 cell line containing a gene fusion of Exon 1 of the Huntingtin gene linked to GFP under the control of the inducible ecdysone promoter were used as the cell-based model of Huntington Disease for high throughput screening. Exon 1 of the Huntingtin gene contained an expansion of 103 polyglutamines (Q103) which, when expressed, caused cell death and distinct, bright GFP aggregates. The amount of cell death and the size and intensity of GFP aggregates increased over time and induction level. The cell death were quantified with a measurement of ATP content in the cells. A maximal 40-50% of cell death was observed when the Huntington gene was induced in this cell line.
We optimized this assay in a homogeneous 1536 well format. A quantitative high throughput screen (qHTS) was conducted on the PC12 cells which were induced to express the toxic fusion construct. Small molecules which prevented cell death were identified by using a luminescent ATP quantification method (Perkin Elmer's ATPlite).
PC12 cells stably containing a construct with an ecdysone inducible promoter expressing GFP fused to the exon 1 of HTTQ103 (Huntington protein which containing a 103 ployglutamine expansion) were used.
NCGC Assay Protocol Summary:
Sequence, Parameter, Description
1, Reagent, 5 uL 1500 cells/well 1536 TC treated White clear bottom plate
2, Compound, 23 nL Tebufenozide inducer (100 nM final) to all columns
3, Compound, 23 nL 40 uM to 0.5 nM Libraries
5, Reagent, 5 ul ATPLite cell death assay reagent
6, Detector, 4 sec integration with a Viewlux Luminescent
Media consisted of phenol red free DMEM + 5% equine serum (Hyclone # SH30072.03 ), 5% supplemented Bovine Calf Serum (Hyclone # SH30074.03 ), 1x pen/strep, no G418
With `O=C1C=C2C=CC3C[C@@]2(O1)C1CCCCN31` (stereo partly drawn), the Potency was 12.6 µM (active).

On to `Oc1cc(Cl)ccc1Oc1ccc(Cl)cc1Cl`, for which the “cytoprotection, positive = protection” value was -9.42% (inactive).

In the case of `CCC(C)C(=O)OC1C(O)C2C(CN3CC(C)CCC3[C@]2(C)O)C2C[C@]34O[C@@]5(O)C(OC(=O)C(C)(O)CC)CCC3(C)C5C(OC(C)=O)C(OC(C)=O)C4[C@@]21O` (stereo partly drawn), the “cytoprotection, positive = protection” value is -18.1% (inactive).

Regarding `C[C@H]1CC[C@@]2(NC1)O[C@@H]1C[C@H]3[C@@H]4CC=C5C[C@@H](O)CC[C@]5(C)[C@@H]4CC[C@]3(C)[C@@H]1[C@@H]2C`, the “cytoprotection, positive = protection” value is 3.58% (inactive).

As for `C[C@@]1(CO)[C@H](O)CC[C@@]2(C)[C@H]1CC[C@H]1C[C@@H]3C[C@@]12CC[C@]3(O)CO`, the “cytoprotection, positive = protection” value is -47.8% (inactive).

For `O=C1C=C2C=C[C@H]3C[C@]2(O1)[C@@H]1CCCCN13`, the “cytoprotection, positive = protection” value is 66.7% (inactive).

In the case of `CC[C@]1(C2=NCCN2)Cc2ccccc2O1`, the “cytoprotection, positive = protection” value is -1.9% (inactive).

On to `O=C1C=C2C=C[C@H]3C[C@@]2(O1)[C@H]1CCCCN31`, for which the “cytoprotection, positive = protection” value was 58% (inactive).

The record behind these values is PubChem BioAssay AID2673 (National Center for Advancing Translational Sciences (NCATS), 2010).
